# From the supplement of paper PMC3334620
# In all, about 33,000 sequences were measured (“E-score (-0.5 to 0.5)”: median about -0.056, highest 2% from about 0.38 on). This excerpt belongs to a sample that is enriched for the highest values.
# Target: Stb4 (UniProt P50104)
# Experiment: PBM E-score (8-mer binding enrichment) (E-score (-0.5 to 0.5)); higher = stronger / more preferred TF binding
# Conditions: protein concentration: 200 nM; construct: GST-DNA-binding domain
# Outline: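 Masliner-normalised scans of fluorescent anti-GST signal were the basis for scoring. That signal came from GST-tagged yeast transcription factors applied at about 100-200 nM to double-stranded universal all-10-mer Agilent arrays on fresh or once-stripped slides. Each ungapped eight-base word, pooled with its reverse complement, received an E-score from the Universal PBM Analysis Suite.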
# UniProt P50104, sequence (P50104 whole entry): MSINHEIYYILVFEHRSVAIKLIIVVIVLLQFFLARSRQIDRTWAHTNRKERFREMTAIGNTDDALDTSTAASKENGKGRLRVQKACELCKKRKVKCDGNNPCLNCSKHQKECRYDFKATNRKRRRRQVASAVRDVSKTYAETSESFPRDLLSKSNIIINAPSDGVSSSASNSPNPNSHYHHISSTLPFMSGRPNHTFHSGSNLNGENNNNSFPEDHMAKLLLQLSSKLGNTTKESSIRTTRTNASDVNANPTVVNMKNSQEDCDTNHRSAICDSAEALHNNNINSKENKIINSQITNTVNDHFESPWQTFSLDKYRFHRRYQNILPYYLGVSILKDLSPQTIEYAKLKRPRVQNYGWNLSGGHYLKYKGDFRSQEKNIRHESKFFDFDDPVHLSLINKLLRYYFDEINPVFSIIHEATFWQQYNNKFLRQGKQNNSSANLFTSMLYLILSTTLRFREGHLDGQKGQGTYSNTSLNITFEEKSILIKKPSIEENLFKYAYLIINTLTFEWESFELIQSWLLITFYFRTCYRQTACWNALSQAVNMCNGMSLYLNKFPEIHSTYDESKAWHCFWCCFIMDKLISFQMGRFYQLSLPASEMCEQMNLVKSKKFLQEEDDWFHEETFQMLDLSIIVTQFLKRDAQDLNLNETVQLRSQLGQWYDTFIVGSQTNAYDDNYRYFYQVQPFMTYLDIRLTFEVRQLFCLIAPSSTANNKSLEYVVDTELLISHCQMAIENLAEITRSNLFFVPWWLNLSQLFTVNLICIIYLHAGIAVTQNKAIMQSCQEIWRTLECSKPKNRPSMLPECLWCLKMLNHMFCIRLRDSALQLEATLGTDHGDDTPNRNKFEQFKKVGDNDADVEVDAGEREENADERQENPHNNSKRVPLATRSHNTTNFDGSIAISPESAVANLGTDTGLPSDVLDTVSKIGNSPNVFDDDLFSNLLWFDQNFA
row,Sequence,PBM E-score
1,GGTTGGTA,1e-05
2,ATCGGCAG,0.321
3,CTCGCGAG,-0.0385
4,TCCGGAGA,0.335
5,CCTGAACC,-0.232
6,CCTGGGTC,-0.126
7,CGTTCCGC,0.412
8,GCCTCGGA,0.444
9,AGAGCTCT,-0.0781
10,CCTCCGGC,0.295
11,AACGACGT,-0.166
12,ATCCGCAG,0.285
13,ATCGGAAC,0.428
14,AACGAGGT,-0.293
15,ACAGCCGG,0.35
16,AAGCCTAA,-0.0457
17,ACTCGGGA,0.44
18,CTACGAAG,-0.247
19,GCTCAGAC,-0.19
20,GCGGCCGA,0.217
21,AAGATTTA,0.0925
22,CGGATAAC,0.452
23,GCGCTGAC,-0.0933
24,CCATCCGG,0.332
25,GCCCGAAA,0.276

row,Sequence,PBM E-score
1,CCGACTAA,0.29
2,AGCAGTAC,0.0047
3,AATCTACA,-0.0631
4,AGATCGGC,0.189
5,CATTCCGA,0.449
6,CGGAACCA,0.41
7,CTACGCCA,-0.271
8,CCGACCCG,0.407
9,ACGATTCT,-0.05
10,TCCTCCAA,-0.181
11,CAGGATCG,0.0947
12,CGGTGGCC,0.114
13,CAGTTCCG,0.364
14,ATAACCGA,0.388
15,AGATGAAG,-0.0847
16,ATCCGCGA,0.247
17,CTTTGAGC,-0.151
18,ACCCGAAA,0.435
19,GCGCGACC,-0.0286
20,CGGAAAGC,0.386
21,AGTCAGCC,-0.161
22,CACATCCA,-0.0807
23,CTAACGTA,-0.201
24,GCATCCGC,0.295
25,CACTTGGA,-0.087

row,Sequence,PBM E-score
1,ACACAACC,-0.0108
2,ACCATAGC,-0.123
3,ACGGGAGA,0.12
4,GATTCCCA,-0.109
5,GTATAGGA,-0.287
6,AACTCCGT,0.206
7,ACTAGGAC,-0.0716
8,ATAACCGG,0.281
9,CCCGAGGG,0.404
10,ACTGAAAT,-0.18
11,GTCAGACA,-0.0277
12,GTCTCGAA,-0.255
13,GCTCCAAC,-0.111
14,ATATCCTC,-0.03
15,ACCTCGCC,-0.0213
16,CCGCCGAG,0.394
17,CTCTCGGC,0.397
18,CAGAGAAG,-0.0211
19,TCCCGAAA,0.432
20,ACTCTCCT,-0.272
21,ATCGCCCG,0.152
22,CGGAAAAG,0.373
23,ATCTGCAT,-0.071
24,ATGTGCAG,-0.166
25,ATCCGAGC,0.478

row,Sequence,PBM E-score
1,ATCGGTAA,0.336
2,CGCGCCTA,0.0819
3,ACGGGTCA,0.0265
4,ACTCCAGC,-0.253
5,CGATCGGA,0.322
6,AATTCGGA,0.447
7,CCGAGGTC,0.424
8,GATTGACC,0.0279
9,AACCCGCA,0.156
10,GTAGCCTA,-0.382
11,CCCCCGAA,0.297
12,CCGCGGAA,0.352
13,GCTCGGCC,0.289
14,TAGCCGGA,0.384
15,GCATCCTA,-0.163
16,ACCGGACT,0.252
17,CTCCGGAA,0.391
18,GTTCTGAA,-0.216
19,AGCGCTCG,-0.0312
20,CAGAGTGA,-0.0625
21,CGCTTCCA,-0.0326
22,ACCTCGGG,0.421
23,TAATCCGA,0.39
24,CATAGTGG,-0.102
25,CCCCCGGA,0.176

row,Sequence,PBM E-score
1,TCGGCAAA,0.41
2,CCCGACGA,0.34
3,AATCAGGC,-0.174
4,CACAACCC,-0.0519
5,TATCCCAA,0.0571
6,GTCGGTTA,0.343
7,CCGAAACA,0.364
8,CCGAGGGA,0.386
9,AGGTTCAT,-0.128
10,AGCCGACT,0.261
11,AGTCGGAG,0.226
12,CTCCGAGC,0.428
13,CGTCCCAA,-0.155
14,GCCGGAGC,0.283
15,CTCAGATA,-0.00864
16,CTCGGTTA,0.44
17,ATCTCCGG,0.345
18,ACTCTCGA,-0.214
19,CTCGAGGA,-0.188
20,CTACTGAC,-0.0845
21,CCGCTTTA,0.138
22,CGCCGAGC,0.39
23,AGGAAGGA,-0.282
24,AAGATCCC,0.126
25,CCCTCGTA,-0.114

row,Sequence,PBM E-score
1,CCGTGAAA,0.145
2,CAATCGTC,-0.187
3,ATATCTGA,-0.0996
4,AGCTCGTA,-0.189
5,CGCGGAAG,0.357
6,GTATCGGA,0.39
7,ACCCCTAT,-0.143
8,ACCACCAA,0.031
9,AGCTTCGC,-0.276
10,GGATCCTA,0.122
11,AGCTAAAA,-0.0535
12,CCCGAGTC,0.395
13,ATGCAAAT,-0.115
14,ATTCTCGA,-0.194
15,GATCTTCC,0.285
16,CACCCAGC,0.0106
17,AAATTCGC,0.0337
18,ATTTCCGC,0.307
19,ATCTATAC,0.0424
20,TCGAGAAA,-0.141
21,AATCTATC,-0.0505
22,GATTCGCA,-0.0177
23,CACGGCCC,0.0623
24,GCACCCGA,0.434
25,GGAAAGTA,0.172

row,Sequence,PBM E-score
1,AATCTTGC,-0.0133
2,ACTTCCTG,-0.0685
3,ATTTCCGA,0.47
4,GAACGCGA,-0.0119
5,AAATGCGT,-0.129
6,CCAGACTC,-0.0717
7,GACTCGGC,0.327
8,GGGAAACA,0.175
9,ATCGGATA,0.467
10,GCGGGAGA,0.227
11,TACCCGAA,0.476
12,ATCGGAGC,0.282
13,AGATCGAT,-0.16
14,GTAGCCGA,0.4
15,CAGCTTTA,-0.0389
16,CTGCGAAC,-0.298
17,CTTCGGCA,0.443
18,GACCGGAA,0.316
19,AGTCGGGA,0.362
20,AATACCAT,-0.115
21,AACGGATC,0.306
22,CGAAATGC,0.124
